Test results taken from PubChem BioAssay (NCI).
Compounds without any hit were thinned out: in the full panel of roughly 79,000, 15% have a hit. The source made the active and inactive calls. No stated cut-off is given here; in the data, active means growth inhibition above about 70%; inactive means the rest.

Tests used:
[1] = NCI Yeast Anticancer Drug Screen. Data for the mec2-1 strain (AID 157); conditions: S. cerevisiae mec2-1 strain, active compounds read high
Method in brief: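 Compounds were applied to mec2-1 yeast cells. Their growth was then compared with that of vehicle-treated cultures to give growth inhibition.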

[2] = NCI Yeast Anticancer Drug Screen. Data for the rad14 strain (AID 159);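 further: 0% = growth of vehicle-treated control cultures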; conditions: S. cerevisiae rad14 strain growth inhibition, active compounds read high
Method in brief: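 DNA repair-defective yeast, compound-exposed; % growth inhibition derived by comparison with vehicle-treated controls.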

[3] = NCI Yeast Anticancer Drug Screen. Data for the sgs1 mgt1 strain (AID 161);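 further: 0% = growth of cultures given vehicle only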; conditions: S. cerevisiae sgs1 mgt1 strain, active compounds read high
Method in brief: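 Percent growth inhibition was derived by comparing compound-exposed mutant yeast with vehicle-exposed cultures. The strain carries alterations in DNA damage repair.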

[4] = NCI Yeast Anticancer Drug Screen. Data for the CLN2oe strain (AID 163);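 further: 0% = growth of vehicle-only control cultures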; conditions: S. cerevisiae CLN2oe strain, active compounds read high
Method in brief: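 Cells of an engineered yeast line with disturbed cell-cycle regulation are treated with compound. Inhibition of growth is then calculated relative to the vehicle-treated reference.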

[5] = NCI Yeast Anticancer Drug Screen. Data for the cln2 rad14 strain (AID 165);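 further: 0% = growth equal to vehicle treated cultures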; conditions: S. cerevisiae cln2 rad14 strain, active compounds read high
Method in brief: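 Strain: cln2 rad14 yeast, altered in cell cycle control and DNA damage repair. Read-out: growth inhibition vs vehicle.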

[6] = NCI Yeast Anticancer Drug Screen. Data for the bub3 strain (AID 167); conditions: S. cerevisiae bub3 mutant strain, active compounds read high
Method in brief: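 In this screen, a yeast mutant lacking normal mitotic checkpoint function is challenged with compound. Relative growth versus vehicle gives the inhibition value.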

[7] = NCI Yeast Anticancer Drug Screen. Data for the mlh1 strain (AID 171);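 further: 0% = growth of vehicle-treated control cultures of the same strain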; conditions: S. cerevisiae mlh1 strain growth inhibition, active compounds read high
Method in brief: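 Test agents were incubated with yeast bearing a defined DNA damage repair or cell cycle control alteration; values are growth inhibition normalised to vehicle-treated cultures.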

[8] = NCI Yeast Anticancer Drug Screen. Data for the sgs1 strain (AID 173);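 further: 0% = growth of vehicle-only control cultures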; conditions: S. cerevisiae sgs1 mutant, active compounds read high
Method in brief: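 Strain with an altered DNA repair or cell cycle pathway exposed to compound. Growth then measured. Value = inhibition versus vehicle control.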

[9] = NCI Yeast Anticancer Drug Screen. Data for the mlh1 rad18 strain (AID 175); conditions: S. cerevisiae mlh1 rad18 strain growth inhibition, active compounds read high
Method in brief: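 A repair-deficient yeast strain is exposed to test compound, and growth is scored relative to vehicle-treated controls.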

[10] = NCI Yeast Anticancer Drug Screen. Data for the rad18 strain (AID 177); conditions: S. cerevisiae rad18 mutant growth inhibition, active compounds read high
Method in brief: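 DNA-repair-defective yeast; compound treatment; growth inhibition scored against vehicle.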

[11] = at 5.0 µM (retest, dose inferred, filed as 0.5)
[12] = at 50.0 µM (retest, dose inferred, filed as 5.0)

Measured: growth inhibition

COc1cc(O)c(O)c(C(C)(C)C)c1
inactive: [1]; [11] 4% | [1]; at 11.0 µM 0% | [1]; at 33.0 µM 5% | [1]; [12] 16% | [1]; at 50.0 µM 59.5% | [1]; at 100.0 µM 18% | [2]; at 1.2 µM -1% | [2]; at 3.7 µM -3% | [2]; at 11.0 µM 5% | [2]; at 33.0 µM 10% | [2]; at 100.0 µM 19% | [3]; [11] 2% | [3]; [12] 50% | [3]; at 50.0 µM 63.8% | [4]; at 1.2 µM -1% | [4]; at 3.7 µM -3% | [4]; at 11.0 µM 3% | [4]; at 33.0 µM -3% | [4]; at 100.0 µM -6% | [5]; [11] -14% | [5]; [12] 18% | [5]; at 50.0 µM 4.65% | [6]; at 1.2 µM -6% | [6]; at 3.7 µM -5% | [6]; [11] 0% | [6]; at 11.0 µM 2% | [6]; at 33.0 µM 7% | [6]; at 50.0 µM 61.1% | [6]; at 100.0 µM 17% | [7]; at 1.2 µM 3% | [7]; at 3.7 µM 3% | [7]; at 11.0 µM 9% | [7]; at 33.0 µM 15% | [7]; at 100.0 µM 26% | [8]; at 1.2 µM 1% | [8]; at 3.7 µM 7% | [8]; at 11.0 µM 16% | [8]; at 33.0 µM 8% | [8]; at 100.0 µM 43% | [9]; [11] 20% | [9]; at 50.0 µM 22.9% | [10]; at 1.2 µM 0% | [10]; at 3.7 µM 1% | [10]; at 11.0 µM -17% | [10]; at 33.0 µM 8% | [10]; at 100.0 µM 16%
active: [6]; [12] 82% | [9]; [12] 82%
